Activity calls are given as the source filed them. Unless noted, no rule for the calls is given here.

The subject of assay [1] is Wnt5a (protein binding on small-molecule microarray). Description: Wnt5a binders on small-molecule microarray, primary screen, biophysical, 635/667 nm fluorescence (AID 1142).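 Also: fluorescence read at 667 nm with signal to noise per printed feature.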 The conditions noted are these: 635 nm fluorescence, higher = more signal.
A short description of assay [2]: cell viability in Huh7 cells, primary screen, cytotoxicity control for HCV replication inhibitor project, CellTiter-Glo luminescence, basal, 48 h (AID 1143).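 Also: Huh7 hepatoma cells carrying a hepatitis C replication reporter with no stimulus; test concentration not given here.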 The conditions noted are these: Huh7 HCV replicon, higher = more signal, called active from +8 up or from −8 down.
The nature of assay [3]: P. aeruginosa biofilm formation inhibitors, primary screen, PAO1 strain, BacTiter-Glo luminescence, LB-PBS (AID 1144). The following applies: 12 h, higher = more signal.
Assay [4] is described as follows: CREB reporter modulators without forskolin, primary screen, cell-based, PC12, CRE-LacZ reporter, unstimulated (AID 1145). The conditions noted are these: no forskolin, luminescence, 4.5 h, higher = more signal, called active from +8 up or from −8 down.
A short description of assay [5]: CREB reporter modulators under forskolin, primary screen, cell-based, PC12, CRE-LacZ reporter, forskolin-stimulated (AID 1146).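 Also: PC12 cells with 6xCRE LacZ reporter stimulated by forskolin 10 µM; beta-galactosidase reporter signal reflecting CREB driven transcription.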 The following applies: luminescence, 4.5 h, higher = more signal, called active from +8 up or from −8 down.
The target of assay [6] is Streptavidin (Streptomyces avidinii) (UniProt P22629). Description: streptavidin binders on small-molecule microarray, primary screen, artefact control for SMM compound annotation, biophysical, 635/667 nm fluorescence (AID 1147).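 Also: signal reflects streptavidin binding to arrayed compounds as a control protein.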 The conditions noted are these: streptavidin binding, higher = more signal.
Chain of Streptavidin (Streptomyces avidinii) (P22629 whole entry, looked up): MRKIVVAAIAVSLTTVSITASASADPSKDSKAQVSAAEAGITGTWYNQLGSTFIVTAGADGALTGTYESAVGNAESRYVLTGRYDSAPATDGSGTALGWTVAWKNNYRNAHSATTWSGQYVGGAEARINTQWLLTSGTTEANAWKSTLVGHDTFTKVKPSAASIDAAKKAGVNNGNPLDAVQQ
Assay [7] is described as follows: small-molecule binders of probe aInhba, primary screen, biochemical, small-molecule microarray, 635/667 nm fluorescence (AID 1148).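 Also: score merges 667nm spot fluorescence with signal-to-noise for antibody binding to printed compounds.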 The conditions noted are these: higher = more signal.
Assay [8] deals with Torsin-1A (Homo sapiens) (UniProt O14656). Description: torsin A binders from cell lysate, primary screen, small-molecule microarray, wild-type, 635/667 nm (AID 1149). The conditions noted are these: COS7 hTOR1A-WT lysate, 635 nm fluorescence, higher = more signal.
Chain of Torsin-1A (Homo sapiens) (O14656 whole entry, looked up): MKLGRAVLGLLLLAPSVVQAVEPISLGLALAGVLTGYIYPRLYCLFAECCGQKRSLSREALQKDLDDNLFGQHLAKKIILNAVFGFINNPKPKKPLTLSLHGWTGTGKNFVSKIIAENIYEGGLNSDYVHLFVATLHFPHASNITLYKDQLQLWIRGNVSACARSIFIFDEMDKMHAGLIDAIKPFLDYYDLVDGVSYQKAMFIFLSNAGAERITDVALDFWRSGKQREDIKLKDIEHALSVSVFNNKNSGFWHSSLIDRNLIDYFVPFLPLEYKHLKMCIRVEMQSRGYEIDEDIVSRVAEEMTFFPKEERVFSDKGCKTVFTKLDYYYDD
Assay [9] has the same target. Description: small-molecule binders of mutant TOR1A in lysate, primary screen, cell lysate, small-molecule microarray, COS7 lysate, 635/667 nm fluorescence (AID 1150).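 Also: score pools 667 nm emission and signal to noise measuring lysate protein binding.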 The conditions noted are these: COS7 hTOR1A mutant lysate, 635 nm fluorescence, higher = more signal.
Assay [10] has as its system Sonic hedgehog protein (Shh). Description: small-molecule binders of Shh protein, primary screen, biochemical, small-molecule microarray, 635/667 nm fluorescence (AID 1151).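 Also: Shh protein binding to compounds spotted on small-molecule microarray slides; score combines spot fluorescence intensity with signal-to-noise across triplicate slides.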 The following applies: small-molecule microarray binding, 635 nm fluorescence; higher = more signal.
A short description of assay [11]: E. coli DRC41 culture turbidity changes, primary screen, E. coli filamentation inducer project, strain DRC41, OD650, 48 h (AID 1152).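 Also: E. coli MC1000 strain DRC41 lacking acrAB efflux pump and sulA.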 The conditions noted are these: E. coli DRC41 (acrAB sulA), higher = more signal, called active from +8 up or from −8 down.
A short description of assay [12]: small-molecule binders of probe aLefty1, primary screen, biochemical, small-molecule microarray, 635/667 nm fluorescence (AID 1153).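 Also: score merges spot fluorescence with signal-to-noise ratio from the scanned slide images.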 The conditions noted are these: higher = more signal.
A short description of assay [13]: PSAC antagonists in infected red cells, primary screen, cell-based, P. falciparum Indochina, OD700, 1 h (AID 1154). The following applies: P. falciparum Indochina infected RBC osmotic lysis, higher = more signal, called active from +8 up or from −8 down.
Assay [14] is described as follows: PSAC antagonists in infected red cells, primary screen, cell-based, P. falciparum Indochina, OD700, 2 h (AID 1155).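 Also: lysis reports solute entry through the parasite surface anion channel PSAC; channel blockers reduce lysis of infected cells.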 The conditions noted are these: P. falciparum Indochina infected erythrocytes, osmotic lysis OD700; higher = more signal, called active from +8 up or from −8 down.
Assay [15] in a line: osmotic lysis modulators in infected erythrocytes, primary screen, PSAC antagonist project, cell-based, P. falciparum Indochina, OD700, 3 h (AID 1156). The following applies: higher = more signal, called active from +8 up or from −8 down.
Assay [16] in a line: PSAC antagonists in infected red cells, primary screen, cell-based, P. falciparum Indochina, OD700, 18 h (AID 1157). The conditions noted are these: P. falciparum Indochina infected erythrocytes, osmotic lysis OD700, 18 h; higher = more signal, called active from +8 up or from −8 down.
Assay [17] can be described thus: modulators of S6 phosphorylation in cells, primary screen, cell-based, A549, cytoblot, luminescence, serum-stimulated (AID 1158).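 Also: serum-stimulated A549 lung adenocarcinoma cells; signal is phosphorylated S6 detected by cytoblot immunostaining with HRP secondary.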 The following applies: A549 phospho-S6 cytoblot, 5 h, higher = more signal.
In assay [18] the target is NADPH oxidase 2 (Homo sapiens) (UniProt P04839). Description: NOX2-dependent H2O2 signal modulators, primary screen, NOX inhibitor project, cell-based, HEK293-NOX2, PMA-stimulated, Amplex Red fluorescence (AID 1159). Also: test concentration not given here. The following applies: 45 min, higher = more signal, called active from +8 up or from −8 down.
Chain of NADPH oxidase 2 (Homo sapiens) (P04839 whole entry, looked up): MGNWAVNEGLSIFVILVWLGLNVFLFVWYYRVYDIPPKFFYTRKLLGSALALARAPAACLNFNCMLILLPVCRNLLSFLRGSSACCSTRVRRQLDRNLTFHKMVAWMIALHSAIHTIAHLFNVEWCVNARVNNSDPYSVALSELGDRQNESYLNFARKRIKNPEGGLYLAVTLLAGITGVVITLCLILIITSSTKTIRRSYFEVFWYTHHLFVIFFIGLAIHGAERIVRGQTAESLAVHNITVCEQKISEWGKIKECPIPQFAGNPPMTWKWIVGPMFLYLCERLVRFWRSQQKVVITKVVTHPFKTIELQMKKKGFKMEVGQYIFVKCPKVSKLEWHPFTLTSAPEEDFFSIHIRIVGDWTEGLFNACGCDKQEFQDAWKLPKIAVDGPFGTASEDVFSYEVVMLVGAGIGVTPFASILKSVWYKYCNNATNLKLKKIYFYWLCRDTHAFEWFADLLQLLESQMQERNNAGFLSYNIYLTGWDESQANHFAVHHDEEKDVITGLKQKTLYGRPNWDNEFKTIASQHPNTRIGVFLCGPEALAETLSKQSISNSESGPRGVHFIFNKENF
In assay [19] the target is NADPH oxidase 4 (Homo sapiens) (UniProt Q9NPH5). Description: NOX4-dependent H2O2 signal modulators, primary screen, NOX inhibitor project, cell-based, HEK293-NOX4, tetracycline-induced, Amplex Red fluorescence (AID 1160). The conditions noted are these: 45 min, higher = more signal, called active from +8 up or from −8 down.
Chain of NADPH oxidase 4 (Homo sapiens) (Q9NPH5 whole entry, looked up): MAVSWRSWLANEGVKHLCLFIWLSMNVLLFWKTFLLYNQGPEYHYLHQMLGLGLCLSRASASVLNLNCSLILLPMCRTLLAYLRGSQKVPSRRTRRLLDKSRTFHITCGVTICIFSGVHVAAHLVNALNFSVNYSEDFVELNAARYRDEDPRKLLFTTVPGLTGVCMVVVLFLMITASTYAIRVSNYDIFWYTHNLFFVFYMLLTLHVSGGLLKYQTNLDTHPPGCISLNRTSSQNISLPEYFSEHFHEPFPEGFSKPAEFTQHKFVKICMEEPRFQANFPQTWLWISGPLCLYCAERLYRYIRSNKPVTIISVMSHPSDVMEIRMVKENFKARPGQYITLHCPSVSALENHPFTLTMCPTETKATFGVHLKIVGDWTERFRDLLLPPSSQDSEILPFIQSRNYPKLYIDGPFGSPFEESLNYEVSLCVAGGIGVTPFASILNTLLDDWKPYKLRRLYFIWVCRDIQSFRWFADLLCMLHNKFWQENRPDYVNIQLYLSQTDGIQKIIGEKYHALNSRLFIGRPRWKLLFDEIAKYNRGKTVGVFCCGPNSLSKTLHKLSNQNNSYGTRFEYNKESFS
Assay [20] addresses NADPH oxidase 5 (Homo sapiens) (UniProt Q96PH1). Description: NOX5-dependent H2O2 signal modulators, primary screen, NOX inhibitor project, cell-based, HEK293-NOX5, Amplex Red fluorescence (AID 1161). The conditions noted are these: HEK293-NOX5, ionomycin, 45 min, higher = more signal.

Chain of NADPH oxidase 5 (Homo sapiens) (Q96PH1 whole entry, looked up): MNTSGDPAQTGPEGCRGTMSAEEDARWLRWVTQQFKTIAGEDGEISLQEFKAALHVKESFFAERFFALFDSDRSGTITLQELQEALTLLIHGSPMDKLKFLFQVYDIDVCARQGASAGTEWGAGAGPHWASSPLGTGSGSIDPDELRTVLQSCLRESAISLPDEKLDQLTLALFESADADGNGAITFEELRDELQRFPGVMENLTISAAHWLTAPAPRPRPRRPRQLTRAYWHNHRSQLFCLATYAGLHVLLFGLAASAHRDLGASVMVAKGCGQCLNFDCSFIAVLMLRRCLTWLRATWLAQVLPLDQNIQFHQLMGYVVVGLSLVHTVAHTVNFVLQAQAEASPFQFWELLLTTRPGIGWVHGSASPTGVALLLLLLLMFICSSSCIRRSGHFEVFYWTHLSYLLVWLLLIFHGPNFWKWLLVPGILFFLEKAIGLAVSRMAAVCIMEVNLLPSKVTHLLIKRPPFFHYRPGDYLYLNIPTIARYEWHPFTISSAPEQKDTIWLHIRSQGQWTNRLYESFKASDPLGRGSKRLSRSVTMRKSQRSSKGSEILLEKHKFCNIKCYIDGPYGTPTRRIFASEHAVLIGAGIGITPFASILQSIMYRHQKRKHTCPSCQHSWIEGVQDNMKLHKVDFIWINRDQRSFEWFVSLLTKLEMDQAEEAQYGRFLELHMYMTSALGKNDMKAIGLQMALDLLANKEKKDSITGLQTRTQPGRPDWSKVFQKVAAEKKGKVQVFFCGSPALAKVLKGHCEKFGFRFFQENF

Regarding `COc1ccc([Si](C)(C)[C@H]2[C@H](CCO)O[C@@]3(C(=O)N(Cc4cccc(NC(=O)[C@H](C)O)c4)c4ccccc43)[C@@H]2C)cc1`, the composite z-score in assay [1] was 0.209; in assay [6], 0.394; in assay [7], -0.0468; with Torsin-1A (Homo sapiens) [8] it was 0.715; with Torsin-1A (Homo sapiens) [9] it was 0.916; in [10] it was 1.98. For the same compound, in [12], the composite z-score came out at 0.19. Moreover, the z-score in assay [2] is -7.96 (inactive); in assay [3], -1.52 (inactive); in assay [4] it was 3.1 (inactive); in assay [5], -0.878 (inactive); in [11], 0.868 (inactive); in assay [13], 19.7 (active). The z-score in assay [14] was 5.46 (inactive); in assay [15] it was 0.334 (inactive); in [16] it was 1.8 (inactive); in [17], 0.993; in [18], -4.7 (inactive); in assay [19] it was 0.621 (inactive). This compound returned a z-score in assay [20] of -1.31.
Turning to `CC(=O)OC[C@H]1O[C@H](C#CCCCc2ccccc2)C=C[C@@H]1OC(C)=O`, the composite z-score was 0.18 in assay [1]; -0.111 in assay [6]; 0.322 in assay [7]; -0.0078 with Torsin-1A (Homo sapiens) [8]; 0.0804 with Torsin-1A (Homo sapiens) [9]; 1.19 in assay [10]. The composite z-score in assay [12] was -0.0536. Besides, the z-score in [2] was -2.33 (inactive); in assay [3], 0.952 (inactive); in assay [4], 0.106 (inactive); in assay [5], 1.28 (inactive); in assay [11] it was -0.802 (inactive); in assay [13], 3.35 (inactive). Further, the z-score in [14] is 0.23 (inactive); in [15], -0.213 (inactive); in [16], 0.148 (inactive); in assay [17], -0.0744; in [18], -1.19 (inactive); in [19], 0.903 (inactive). For the same compound, in assay [20], the z-score worked out at 0.839.
Turning to `COCCOC(=O)N1C(=O)[C@@]2(c3cc(C#Cc4ccc(OC)cc4)ccc31)[C@H](C(=O)N1CCN(c3ncccn3)CC1)[C@H]1C(=O)O[C@H](c3ccccc3)[C@H](c3ccccc3)N1[C@@H]2c1ccc(OCCO)cc1`, the composite z-score in assay [1] was 0.044; in [6], 0.531; in assay [7], 0.397; in the assay with Torsin-1A (Homo sapiens) [8], -0.0983; with Torsin-1A (Homo sapiens) [9] it was 0.33; in assay [10] it was 1. In addition, in [12], the composite z-score was determined as 0.327. The z-score in assay [2] is -0.151 (inactive); in assay [3] it was -0.118 (inactive); in assay [4], -0.606 (inactive); in [5], -0.242 (inactive); in assay [11], -0.541 (inactive); in [13] it was 10.1 (active). In addition, the z-score in [14] is 2.52 (inactive); in assay [15], 0.493 (inactive); in assay [16], 1.04 (inactive); in assay [17], -0.21; in [18], 1.51 (inactive); in [19], 0.337 (inactive). This compound also displayed a z-score in assay [20] of -0.0992.
As to `COc1ccc(O[C@H]2C=C[C@@H](c3ccccc3)O[C@@H]2COC(=O)N2CCCCC2)cc1`, the composite z-score was -0.19 in [1]; -0.221 in assay [6]; -0.108 in [7]; 0.205 with Torsin-1A (Homo sapiens) [8]; 0.125 with Torsin-1A (Homo sapiens) [9]; 0.147 in assay [10]. Further, in [12], the composite z-score is 0.174. Also, the z-score in assay [2] is -0.259 (inactive); in assay [3], 0.615 (inactive); in assay [4], 0.929 (inactive); in assay [5] it was 0.197 (inactive); in assay [11], 0.309 (inactive); in assay [13], 2 (inactive). Besides, the z-score is -0.213 (inactive) in [14]; -0.0257 (inactive) in assay [15]; -0.169 (inactive) in [16]; -0.428 in [17]; -0.138 (inactive) in assay [18]; 0.334 (inactive) in assay [19]. In [20], this compound showed a z-score of -1.71.
Consider `C=C(/C(=C/C[C@H](OC(C)=O)c1ccc(OCCO)cc1)c1cnc2ccccc2c1)C(C)C`, for which the composite z-score in [1] is 0.826; in assay [6], 0.868; in assay [7], -0.108; with Torsin-1A (Homo sapiens) [8] it was 0.55; with Torsin-1A (Homo sapiens) [9], 1; in [10], 2.21. This compound also gave a composite z-score in [12] of -0.314. In addition, the z-score in assay [2] was -2.51 (inactive); in assay [3], -1.37 (inactive); in assay [4], 2.06 (inactive); in assay [5], -0.586 (inactive); in assay [11], 1.02 (inactive); in [13] it was 12.8 (active). Moreover, the z-score is 1.64 (inactive) in assay [14]; 1.56 (inactive) in assay [15]; 0.749 (inactive) in assay [16]; 0.268 in [17]; -2.21 (inactive) in [18]; -0.569 (inactive) in assay [19]. Moreover, in [20], the z-score is -1.8.

(Values after PubChem BioAssay.)
